Measured values as given in PubChem BioAssay (Tox21).
Results filed as inconclusive are left out. Entries that show only a call come without a potency. Activity calls are given as the source filed them. Unless noted, calls come from the whole dose curve; as a rule, active = well fitted curve in the direction sought with a large enough effect in the repeat runs; inconclusive = weak or mixed curves; inactive = no such curve, though single readings can be large; an effect the other way counts as inactive or inconclusive.

Key:
[1] = qHTS assay to identify small molecule antagonists of the estrogen related receptor (ERR) signaling pathway (AID 1224819; note: nearly all actives have a fitted effect of over 50% in size)
How it was run: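 Luminescence readout (One-Glo, 30 min, RT) of ERR cell line after 18 h compound exposure at 37 C; cells seeded 2,000/well, pre-incubated 6 h, compounds pinned from DMSO stocks.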

[2] = qHTS assay to identify small molecule agonists of the estrogen related receptor (ERR) signaling pathway (AID 1224820)
How it was run: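 ERR reporter cell line (from NTP), 2,000 cells/well, incubated 6 h before compound addition, then 18 h at 37 C. Luminescence measured 30 min after One-Glo reagent at room temperature.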

[3] = test system: estrogen-related receptor alpha (ERRalpha) with PGC-1alpha coactivator, human; assay: qHTS assay to identify small molecule antagonists of the estrogen related receptor signaling pathway with the pleiotropic PPARgamma coactivator (PGC) (AID 1224821; calls by dose curve; note: nearly all actives have a fitted effect of over 50% in size)
How it was run: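 PGC/ERR reporter cell line, plated 6 h before compound addition, then exposed 18 h at 37 °C. Luciferase activity read by luminescence 30 min after One-Glo addition; decrease indicates antagonism.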

[4] = qHTS assay to identify small molecule agonists of the estrogen related receptor signaling pathway with the pleiotropic PPARgamma coactivator (PGC) (AID 1224823)
How it was run: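 PGC/ERR reporter cells seeded 6 h, then exposed to compounds (23 nL in DMSO) for 18 h at 37 C. One-Glo luciferase luminescence read after 30 min at room temperature.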

[5] = qHTS assay to identify small molecule antagonists of the estrogen related receptor signaling pathway with the pleiotropic PPARgamma coactivator (PGC) cell viability counter screen (AID 1224822;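 note: viability read after 17.5 h compound exposure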)
How it was run: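 PGC/ERR cells were plated at 2,000 per well and allowed 6 h to settle before compound addition. Following 17.5 h at 37 C, CellTiter-Fluor reagent was added and fluorescence was read 30 min later.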
Potency is the fitted concentration of half-maximal effect.

With `CCOC(=O)C1=C(C)NC(C)=C(C(=O)OCC)C1c1c(F)c(F)c(F)c(F)c1F` the Potency [1] was 19.6 µM (active), the Potency [2] was “inactive” and the Potency [3] was 25.6 µM (active). For the same molecule, the Potency [4] was “inactive”.

For `O=C(NOCC1CC1)c1cc(Br)c(F)c(F)c1Nc1ccc(I)cc1Cl`, the Potency [1] was 2.98 µM (active), the Potency [2] was “inactive” and the Potency [4] was “inactive”.

For `Cc1cc2c(cc1Cl)N(C(=O)Nc1ccc(Oc3cccnc3C)nc1)CC2`, the Potency [1] was 5.11 µM (active), the Potency [2] was “inactive” and the Potency [4] was “inactive”.

With `CN(C)c1ccc(/C=C2\C(=O)Nc3ccccc32)cc1` the Potency [1] was “inactive”, the Potency [2] was 3.35 µM (active) and the Potency [3] was “inactive”. For the same molecule, the Potency [4] was 3.1 µM (active).

For `CC[C@@H](C)[C@H]1O[C@]2(CC[C@@H]1C)C[C@@H]1C[C@@H](C/C=C(\C)[C@@H](O[C@H]3C[C@H](OC)[C@@H](O[C@H]4C[C@H](OC)[C@@H](O)[C@H](C)O4)[C@H](C)O3)[C@@H](C)/C=C/C=C3\CO[C@@H]4[C@H](O)C(C)=C[C@@H](C(=O)O1)[C@]34O)O2`, the Potency [1] was 12.3 µM (active), the Potency [2] was “inactive” and the Potency [3] was 16.8 µM (active). The Potency [5] was 23.7 µM (active) and the Potency [4] was “inactive”.

In the case of `CC[C@@H]1Cc2cc(O)ccc2C2=C1c1ccc(O)cc1C[C@H]2CC`, the Potency [1] is reported as 14.4 µM (active), the Potency [2] is reported as “inactive” and the Potency [3] is reported as 15 µM (active). The Potency [4] was “inactive”.

For `CC1(C)C(=O)N(CCN2CCC(C(=O)c3ccc(F)cc3)CC2)c2ccccc21`, the Potency [1] was 21.1 µM (active), the Potency [2] was “inactive” and the Potency [4] was “inactive”.

With `O=Nc1c(-c2c(O)[nH]c3ccccc23)[nH]c2ccccc12` the Potency [1] was “inactive”, the Potency [2] was 2.87 µM (active) and the Potency [3] was “inactive”.

In the case of `Cc1cccc(-c2[nH]c(C(C)(C)C)nc2-c2ccc3nccnc3c2)n1`, the Potency [1] is reported as 10.2 µM (active), the Potency [2] is reported as “inactive” and the Potency [3] is reported as 6.94 µM (active). For the same molecule, the Potency [5] was 8.1 µM (active) and the Potency [4] was “inactive”.

In the case of `Cc1cccc(C2CN(C)CCc3c2cc(O)c(O)c3Cl)c1` (configuration not stated), the Potency [2] is reported as “inactive”, the Potency [3] is reported as “inactive” and the Potency [4] is reported as “inactive”.

With `COC(=O)C1=C(C)NC(C)=C([N+](=O)[O-])C1c1ccccc1C(F)(F)F` (configuration not stated) the Potency [2] was “inactive” and the Potency [4] was “inactive”.

In the case of `COc1ccc(/C=C/c2nc(NCCCN(C)C)c3ccccc3n2)cc1`, the Potency [2] is reported as “inactive”, the Potency [3] is reported as 23.7 µM (active) and the Potency [4] is reported as “inactive”.

For `O=C1NC(=O)c2c1c(-c1ccccc1)cc1[nH]c3ccc(O)cc3c21`, the Potency [2] was “inactive”, the Potency [3] was “inactive” and the Potency [4] was “inactive”.

In the case of `Oc1cc2c(cc1O)CN(C(=S)NCCc1ccc(Cl)cc1)CCC2`, the Potency [2] is reported as “inactive”, the Potency [3] is reported as “inactive” and the Potency [5] is reported as “inactive”. For the same molecule, the Potency [4] was “inactive”.

For `COC1=C(OC)C(=O)c2ccccc2C1=O`, the Potency [1] was 11 µM (active) and the Potency [4] was “inactive”.

With `CC(C)c1ccc2c(c1)c(SC(C)(C)C)c(CC(C)(C)C(=O)O)n2Cc1ccc(Cl)cc1` the Potency [1] was 12.8 µM (active), the Potency [3] was 20.3 µM (active) and the Potency [4] was “inactive”.

In the case of `COC(=O)C1=C(C)NC(C)=C(C(=O)OC)C1c1cccc(NC(=O)NCCCN2CCC(c3cccc(OC)c3)CC2)c1`, the Potency [2] is reported as “inactive”, the Potency [3] is reported as 31 µM (active) and the Potency [5] is reported as 20.3 µM (active). For the same molecule, the Potency [4] was “inactive”.

For `C=CCN1CCc2c(cc(O)c(O)c2Cl)C(c2ccccc2)C1` (configuration not stated), the Potency [2] was “inactive”, the Potency [3] was “inactive” and the Potency [4] was “inactive”.

In the case of `CCCCN(CC)c1nc(C)nc2c1c(C)cn2-c1c(C)cc(C)cc1C`, the Potency [2] is reported as “inactive”, the Potency [3] is reported as 12.8 µM (active) and the Potency [5] is reported as 16.8 µM (active). For the same molecule, the Potency [4] was “inactive”.

In the case of `NS(=O)(=O)C#Cc1ccccc1`, the Potency [2] is reported as “inactive” and the Potency [4] is reported as “inactive”.

For `CC(C)N(CCC(=O)c1ccc2ccccc2c1)Cc1ccccc1`, the Potency [2] was “inactive” and the Potency [4] was “inactive”.

In the case of `N#C/C(=C\c1ccc(-c2cc(Cl)ccc2Cl)o1)C(=O)Nc1cccc2ncccc12`, the Potency [2] is reported as “inactive”, the Potency [3] is reported as “inactive” and the Potency [5] is reported as 14.4 µM (active).

For `O=C(CCCCCN1CCN(c2ccccc2-c2ccccc2)CC1)NC1CCCc2ccccc21` (configuration not stated), the Potency [4] was “inactive”.

For `C=CCN1CCc2c(cc(O)c(O)c2Br)[C@@H](c2ccccc2)C1`, the Potency [2] was “inactive”, the Potency [5] was “inactive” and the Potency [4] was “inactive”.

In the case of `CN1CCCC1CCOC(C)(c1ccccc1)c1ccc(Cl)cc1` (configuration not stated), the Potency [2] is reported as “inactive”, the Potency [3] is reported as “inactive” and the Potency [4] is reported as “inactive”.

For `CN(C)S(=O)(=O)c1ccc2c(c1)/C(=C/c1cc3c([nH]1)CCCC3)C(=O)N2`, the Potency [2] was “inactive”, the Potency [3] was “inactive” and the Potency [5] was “inactive”. For the same molecule, the Potency [4] was 23.7 µM (active).

With `C=C1C(=O)O[C@@H]2[C@H]3O[C@]3(C)CCC=C(C)CC[C@@H]12` the Potency [1] was “inactive” and the Potency [4] was “inactive”.

With `CCOC(=O)N1CCN(/[N+]([O-])=N/Oc2ccc([N+](=O)[O-])cc2[N+](=O)[O-])CC1` the Potency [2] was “inactive”, the Potency [5] was 13.9 µM (active) and the Potency [4] was “inactive”.

For `Nc1c(S(=O)(=O)O)cc(Nc2ccc(Nc3nc(Cl)nc(Nc4ccc(S(=O)(=O)O)cc4)n3)c(S(=O)(=O)O)c2)c2c1C(=O)c1ccccc1C2=O`, the Potency [2] was “inactive”, the Potency [3] was 18.8 µM (active) and the Potency [4] was “inactive”.

In the case of `COc1cccc2c1[C@@H]1CN(CCCCn3c(=O)[nH]c4c(sc5ncc(-c6ccccc6)nc54)c3=O)C[C@@H]1CO2`, the Potency [2] is reported as “inactive”, the Potency [3] is reported as “inactive” and the Potency [4] is reported as “inactive”.

In the case of `CC(C)C[C@H](NC(=O)[C@@H](O)[C@H](N)Cc1ccccc1)C(=O)O`, the Potency [2] is reported as “inactive”, the Potency [3] is reported as 6.94 µM (active) and the Potency [5] is reported as “inactive”. The Potency [4] was “inactive”.

With `C[C@H](Cc1ccc(O)c(O)c1)[C@@H](C)Cc1ccc(O)c(O)c1` the Potency [2] was “inactive”, the Potency [3] was “inactive” and the Potency [5] was “inactive”. The Potency [4] was “inactive”.

In the case of `CCCCCCCCCCC(C)(C)C(=O)Nc1c(OC)cc(OC)cc1OC`, the Potency [2] is reported as “inactive”, the Potency [3] is reported as “inactive” and the Potency [5] is reported as “inactive”. For the same molecule, the Potency [4] was “inactive”.

In the case of `O=C1NC(=O)c2cc(Nc3ccccc3)c(Nc3ccccc3)cc21`, the Potency [1] is reported as 10.2 µM (active) and the Potency [4] is reported as “inactive”.

With `O=C(/C=C/c1ccc(O)c(O)c1)OCCc1ccccc1` the Potency [1] was “inactive”, the Potency [3] was “inactive” and the Potency [5] was “inactive”. The Potency [4] was 14.4 µM (active).
